Experimental data taken from ChEMBL document CHEMBL1961873, “Compounds: GSK PKIS; Assays: Nanosyn kinase panel” (2012).

Experiments:
[1] = molecular target: T1, Serine/threonine-protein kinase D2 (Homo sapiens) (UniProt Q9BZL6); settings: at 1 µM;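 note: mean value of PRKD2 inhibition, from the GSK PKIS screening panel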
T1 sequence (whole entry): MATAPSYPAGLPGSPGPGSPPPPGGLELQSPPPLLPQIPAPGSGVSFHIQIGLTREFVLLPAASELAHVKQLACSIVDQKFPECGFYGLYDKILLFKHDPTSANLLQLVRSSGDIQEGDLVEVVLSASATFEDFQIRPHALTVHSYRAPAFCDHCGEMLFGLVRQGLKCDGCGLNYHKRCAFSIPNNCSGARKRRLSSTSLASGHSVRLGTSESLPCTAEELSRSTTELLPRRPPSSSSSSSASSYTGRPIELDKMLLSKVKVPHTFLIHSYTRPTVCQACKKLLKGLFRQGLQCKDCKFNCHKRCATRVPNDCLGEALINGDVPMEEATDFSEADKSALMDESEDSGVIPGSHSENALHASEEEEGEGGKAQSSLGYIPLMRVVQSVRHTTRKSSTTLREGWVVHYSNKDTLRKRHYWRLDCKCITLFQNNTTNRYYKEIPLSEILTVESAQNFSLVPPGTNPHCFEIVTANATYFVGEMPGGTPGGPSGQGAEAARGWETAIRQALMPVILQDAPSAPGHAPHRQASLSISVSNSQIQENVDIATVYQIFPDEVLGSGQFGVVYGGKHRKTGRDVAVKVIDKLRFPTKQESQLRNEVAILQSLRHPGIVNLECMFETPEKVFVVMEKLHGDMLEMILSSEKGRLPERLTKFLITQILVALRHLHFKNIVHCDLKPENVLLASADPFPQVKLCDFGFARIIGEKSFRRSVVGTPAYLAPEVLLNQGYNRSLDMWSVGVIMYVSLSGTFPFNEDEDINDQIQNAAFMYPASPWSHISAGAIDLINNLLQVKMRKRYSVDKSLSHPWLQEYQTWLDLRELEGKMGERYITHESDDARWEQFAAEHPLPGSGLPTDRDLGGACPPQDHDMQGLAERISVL

[2] = molecular target: T2, Serine/threonine-protein kinase D3 (Homo sapiens) (UniProt O94806); settings: at 0.1 µM
T2 sequence (whole entry): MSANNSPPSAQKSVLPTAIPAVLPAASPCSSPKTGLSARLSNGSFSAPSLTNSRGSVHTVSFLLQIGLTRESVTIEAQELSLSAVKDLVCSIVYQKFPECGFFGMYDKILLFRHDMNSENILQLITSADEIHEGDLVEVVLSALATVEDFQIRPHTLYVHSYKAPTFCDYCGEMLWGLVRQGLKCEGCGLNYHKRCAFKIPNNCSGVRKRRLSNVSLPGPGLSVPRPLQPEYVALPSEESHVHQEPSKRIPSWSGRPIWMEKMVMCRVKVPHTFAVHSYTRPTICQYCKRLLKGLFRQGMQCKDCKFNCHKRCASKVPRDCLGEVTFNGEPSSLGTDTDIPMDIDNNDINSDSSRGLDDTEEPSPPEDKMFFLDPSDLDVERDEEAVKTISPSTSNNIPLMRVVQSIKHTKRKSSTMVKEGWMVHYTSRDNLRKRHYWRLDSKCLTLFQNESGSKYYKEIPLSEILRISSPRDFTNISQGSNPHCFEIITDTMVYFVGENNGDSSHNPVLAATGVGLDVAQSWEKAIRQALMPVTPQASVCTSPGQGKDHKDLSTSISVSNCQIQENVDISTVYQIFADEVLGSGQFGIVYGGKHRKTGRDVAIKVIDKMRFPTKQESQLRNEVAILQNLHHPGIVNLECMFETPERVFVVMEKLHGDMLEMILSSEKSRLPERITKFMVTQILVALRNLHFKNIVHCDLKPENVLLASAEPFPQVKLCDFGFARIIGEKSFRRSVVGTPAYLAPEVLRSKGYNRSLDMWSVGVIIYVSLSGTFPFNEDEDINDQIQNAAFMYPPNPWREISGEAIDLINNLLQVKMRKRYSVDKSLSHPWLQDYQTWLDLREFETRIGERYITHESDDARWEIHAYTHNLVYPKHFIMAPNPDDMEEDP

[3] = molecular target: T2, Serine/threonine-protein kinase D3 (Homo sapiens); settings: at 1 µM
[4] = molecular target: T3, cGMP-dependent protein kinase 1 (Homo sapiens) (UniProt Q13976); settings: at 0.1 µM
T3 sequence (whole entry): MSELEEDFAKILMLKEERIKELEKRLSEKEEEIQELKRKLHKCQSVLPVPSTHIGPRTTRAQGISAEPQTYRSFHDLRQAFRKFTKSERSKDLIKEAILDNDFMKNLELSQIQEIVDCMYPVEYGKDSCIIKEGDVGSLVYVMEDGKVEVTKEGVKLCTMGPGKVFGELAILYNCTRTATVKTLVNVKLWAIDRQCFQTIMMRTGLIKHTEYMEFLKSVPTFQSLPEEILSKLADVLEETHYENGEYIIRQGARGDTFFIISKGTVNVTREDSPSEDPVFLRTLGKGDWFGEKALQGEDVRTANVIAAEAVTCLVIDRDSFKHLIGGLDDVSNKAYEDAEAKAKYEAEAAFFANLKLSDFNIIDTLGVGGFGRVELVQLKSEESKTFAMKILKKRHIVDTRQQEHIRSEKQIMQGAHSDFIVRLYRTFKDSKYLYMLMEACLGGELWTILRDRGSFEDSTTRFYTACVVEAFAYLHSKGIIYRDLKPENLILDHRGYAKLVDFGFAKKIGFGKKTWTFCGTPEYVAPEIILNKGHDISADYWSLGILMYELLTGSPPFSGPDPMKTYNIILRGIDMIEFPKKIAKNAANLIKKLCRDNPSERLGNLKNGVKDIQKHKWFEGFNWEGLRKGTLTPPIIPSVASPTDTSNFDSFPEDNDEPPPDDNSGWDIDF

[5] = molecular target: T3, cGMP-dependent protein kinase 1 (Homo sapiens); settings: at 1 µM
[6] = molecular target: T4, cGMP-dependent protein kinase 2 (Homo sapiens) (UniProt Q13237); settings: at 0.1 µM
T4 sequence (whole entry): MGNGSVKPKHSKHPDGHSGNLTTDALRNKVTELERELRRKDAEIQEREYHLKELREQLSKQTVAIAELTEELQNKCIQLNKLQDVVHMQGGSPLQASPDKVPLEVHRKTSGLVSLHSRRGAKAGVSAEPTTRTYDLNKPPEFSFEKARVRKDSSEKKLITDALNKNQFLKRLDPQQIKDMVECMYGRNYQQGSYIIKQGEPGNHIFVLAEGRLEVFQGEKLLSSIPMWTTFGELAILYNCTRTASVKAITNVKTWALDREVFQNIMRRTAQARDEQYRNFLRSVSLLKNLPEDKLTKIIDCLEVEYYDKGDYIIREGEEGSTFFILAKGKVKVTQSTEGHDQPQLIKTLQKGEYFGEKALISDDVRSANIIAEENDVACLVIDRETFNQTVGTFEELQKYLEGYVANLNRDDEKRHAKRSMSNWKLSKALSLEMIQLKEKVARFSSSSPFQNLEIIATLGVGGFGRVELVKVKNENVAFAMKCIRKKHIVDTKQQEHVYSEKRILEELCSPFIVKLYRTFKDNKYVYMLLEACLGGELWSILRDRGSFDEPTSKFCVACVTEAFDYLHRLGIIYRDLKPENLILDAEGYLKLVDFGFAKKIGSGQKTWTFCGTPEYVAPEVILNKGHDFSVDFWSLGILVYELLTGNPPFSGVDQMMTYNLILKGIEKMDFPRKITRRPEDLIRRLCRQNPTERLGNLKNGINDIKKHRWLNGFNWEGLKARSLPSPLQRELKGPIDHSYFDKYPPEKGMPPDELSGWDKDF

[7] = molecular target: T4, cGMP-dependent protein kinase 2 (Homo sapiens); settings: at 1 µM
[8] = molecular target: T5, cAMP-dependent protein kinase catalytic subunit PRKX (Homo sapiens) (UniProt P51817); settings: at 0.1 µM
T5 sequence (whole entry): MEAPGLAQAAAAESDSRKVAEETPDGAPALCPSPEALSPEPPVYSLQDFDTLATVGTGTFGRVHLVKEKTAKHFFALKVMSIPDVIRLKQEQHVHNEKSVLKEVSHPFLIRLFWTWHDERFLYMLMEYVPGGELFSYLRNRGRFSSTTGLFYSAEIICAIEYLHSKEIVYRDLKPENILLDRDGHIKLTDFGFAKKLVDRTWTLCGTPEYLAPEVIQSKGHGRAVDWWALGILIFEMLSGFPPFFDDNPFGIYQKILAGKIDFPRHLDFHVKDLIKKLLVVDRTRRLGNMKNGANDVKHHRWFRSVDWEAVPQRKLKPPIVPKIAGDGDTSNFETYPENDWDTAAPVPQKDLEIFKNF

[9] = molecular target: T5, cAMP-dependent protein kinase catalytic subunit PRKX (Homo sapiens); settings: at 1 µM
[10] = molecular target: Rho-associated protein kinase 1 (Homo sapiens) (UniProt Q13464); settings: at 0.1 µM
[11] = molecular target: Rho-associated protein kinase 1 (Homo sapiens) (UniProt Q13464); settings: at 1 µM
[12] = molecular target: Rho-associated protein kinase 2 (Homo sapiens) (UniProt O75116); settings: at 0.1 µM
[13] = molecular target: Rho-associated protein kinase 2 (Homo sapiens) (UniProt O75116); settings: at 1 µM
[14] = molecular target: Ribosomal protein S6 kinase alpha-1 (Homo sapiens) (UniProt Q15418); settings: at 0.1 µM
[15] = molecular target: Ribosomal protein S6 kinase alpha-1 (Homo sapiens) (UniProt Q15418); settings: at 1 µM
[16] = molecular target: Ribosomal protein S6 kinase alpha-3 (Homo sapiens) (UniProt P51812); settings: at 0.1 µM
[17] = molecular target: Ribosomal protein S6 kinase alpha-3 (Homo sapiens) (UniProt P51812); settings: at 1 µM
[18] = molecular target: Ribosomal protein S6 kinase alpha-2 (Homo sapiens) (UniProt Q15349); settings: at 0.1 µM
[19] = molecular target: Ribosomal protein S6 kinase alpha-2 (Homo sapiens) (UniProt Q15349); settings: at 1 µM
[20] = molecular target: Ribosomal protein S6 kinase alpha-6 (Homo sapiens) (UniProt Q9UK32); settings: at 0.1 µM;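 note: reported value is the mean inhibition of RSK4, from the GSK PKIS kinase inhibitor screen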
Ribosomal protein S6 kinase alpha-6 (Homo sapiens), sequence (Q9UK32 whole entry): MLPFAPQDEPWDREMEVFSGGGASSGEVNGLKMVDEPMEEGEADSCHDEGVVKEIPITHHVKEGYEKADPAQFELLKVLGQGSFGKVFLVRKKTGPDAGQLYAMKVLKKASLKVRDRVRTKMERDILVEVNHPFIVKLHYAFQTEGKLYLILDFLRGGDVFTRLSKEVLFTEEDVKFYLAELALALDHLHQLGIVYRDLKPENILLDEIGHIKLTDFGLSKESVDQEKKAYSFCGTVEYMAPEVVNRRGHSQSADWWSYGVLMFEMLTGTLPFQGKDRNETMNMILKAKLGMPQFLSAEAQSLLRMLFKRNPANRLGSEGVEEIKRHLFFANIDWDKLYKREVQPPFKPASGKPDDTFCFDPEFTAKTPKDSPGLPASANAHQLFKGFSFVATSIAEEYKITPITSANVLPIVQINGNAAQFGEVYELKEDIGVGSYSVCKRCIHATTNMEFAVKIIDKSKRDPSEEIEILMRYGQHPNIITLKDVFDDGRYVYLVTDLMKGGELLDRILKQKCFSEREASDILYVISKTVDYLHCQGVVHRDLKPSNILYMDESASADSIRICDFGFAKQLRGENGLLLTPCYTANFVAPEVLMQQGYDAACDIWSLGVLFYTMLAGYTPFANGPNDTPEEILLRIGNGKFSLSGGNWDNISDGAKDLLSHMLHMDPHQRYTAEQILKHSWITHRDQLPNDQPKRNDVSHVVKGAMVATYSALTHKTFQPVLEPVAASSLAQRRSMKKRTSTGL

Ribosomal protein S6 kinase alpha-2 (Homo sapiens), sequence (Q15349 whole entry): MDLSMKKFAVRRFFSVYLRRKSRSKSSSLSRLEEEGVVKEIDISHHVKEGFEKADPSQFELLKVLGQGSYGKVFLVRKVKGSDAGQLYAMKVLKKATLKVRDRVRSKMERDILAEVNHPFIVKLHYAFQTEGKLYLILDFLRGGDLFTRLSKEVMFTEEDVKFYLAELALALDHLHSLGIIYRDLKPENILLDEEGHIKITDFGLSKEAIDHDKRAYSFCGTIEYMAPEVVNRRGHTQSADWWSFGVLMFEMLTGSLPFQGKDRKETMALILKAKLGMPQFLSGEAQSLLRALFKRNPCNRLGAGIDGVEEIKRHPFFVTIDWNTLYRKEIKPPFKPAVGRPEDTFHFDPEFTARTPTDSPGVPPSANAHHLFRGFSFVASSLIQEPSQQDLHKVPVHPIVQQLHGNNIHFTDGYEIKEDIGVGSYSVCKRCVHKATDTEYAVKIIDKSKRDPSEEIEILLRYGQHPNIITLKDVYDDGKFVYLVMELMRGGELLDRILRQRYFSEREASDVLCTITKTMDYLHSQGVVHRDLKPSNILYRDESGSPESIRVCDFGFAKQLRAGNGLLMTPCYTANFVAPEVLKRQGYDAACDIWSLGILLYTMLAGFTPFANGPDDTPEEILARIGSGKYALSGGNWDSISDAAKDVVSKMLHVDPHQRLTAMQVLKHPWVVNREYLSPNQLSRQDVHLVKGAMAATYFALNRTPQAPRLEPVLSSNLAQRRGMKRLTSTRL
Ribosomal protein S6 kinase alpha-1 (Homo sapiens), sequence (Q15418 whole entry): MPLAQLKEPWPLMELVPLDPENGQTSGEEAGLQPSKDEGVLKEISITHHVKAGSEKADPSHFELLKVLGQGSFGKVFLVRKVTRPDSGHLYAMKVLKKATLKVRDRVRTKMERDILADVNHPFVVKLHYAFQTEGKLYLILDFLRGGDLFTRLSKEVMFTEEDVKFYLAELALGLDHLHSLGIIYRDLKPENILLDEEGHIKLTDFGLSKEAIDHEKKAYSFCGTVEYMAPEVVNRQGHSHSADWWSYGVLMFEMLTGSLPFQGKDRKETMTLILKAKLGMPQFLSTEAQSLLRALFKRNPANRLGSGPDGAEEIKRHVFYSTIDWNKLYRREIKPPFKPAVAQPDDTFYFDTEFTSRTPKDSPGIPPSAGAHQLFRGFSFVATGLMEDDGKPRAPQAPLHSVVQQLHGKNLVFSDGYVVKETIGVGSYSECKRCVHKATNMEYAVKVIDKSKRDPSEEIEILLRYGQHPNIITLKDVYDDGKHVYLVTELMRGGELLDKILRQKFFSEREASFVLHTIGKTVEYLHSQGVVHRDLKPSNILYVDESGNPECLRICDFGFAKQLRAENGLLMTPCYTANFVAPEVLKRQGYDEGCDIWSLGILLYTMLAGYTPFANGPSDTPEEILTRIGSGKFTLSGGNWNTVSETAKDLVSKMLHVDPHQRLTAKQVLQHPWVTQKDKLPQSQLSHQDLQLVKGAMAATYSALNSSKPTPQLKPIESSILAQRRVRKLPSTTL
Rho-associated protein kinase 2 (Homo sapiens), sequence (O75116 whole entry, looked up): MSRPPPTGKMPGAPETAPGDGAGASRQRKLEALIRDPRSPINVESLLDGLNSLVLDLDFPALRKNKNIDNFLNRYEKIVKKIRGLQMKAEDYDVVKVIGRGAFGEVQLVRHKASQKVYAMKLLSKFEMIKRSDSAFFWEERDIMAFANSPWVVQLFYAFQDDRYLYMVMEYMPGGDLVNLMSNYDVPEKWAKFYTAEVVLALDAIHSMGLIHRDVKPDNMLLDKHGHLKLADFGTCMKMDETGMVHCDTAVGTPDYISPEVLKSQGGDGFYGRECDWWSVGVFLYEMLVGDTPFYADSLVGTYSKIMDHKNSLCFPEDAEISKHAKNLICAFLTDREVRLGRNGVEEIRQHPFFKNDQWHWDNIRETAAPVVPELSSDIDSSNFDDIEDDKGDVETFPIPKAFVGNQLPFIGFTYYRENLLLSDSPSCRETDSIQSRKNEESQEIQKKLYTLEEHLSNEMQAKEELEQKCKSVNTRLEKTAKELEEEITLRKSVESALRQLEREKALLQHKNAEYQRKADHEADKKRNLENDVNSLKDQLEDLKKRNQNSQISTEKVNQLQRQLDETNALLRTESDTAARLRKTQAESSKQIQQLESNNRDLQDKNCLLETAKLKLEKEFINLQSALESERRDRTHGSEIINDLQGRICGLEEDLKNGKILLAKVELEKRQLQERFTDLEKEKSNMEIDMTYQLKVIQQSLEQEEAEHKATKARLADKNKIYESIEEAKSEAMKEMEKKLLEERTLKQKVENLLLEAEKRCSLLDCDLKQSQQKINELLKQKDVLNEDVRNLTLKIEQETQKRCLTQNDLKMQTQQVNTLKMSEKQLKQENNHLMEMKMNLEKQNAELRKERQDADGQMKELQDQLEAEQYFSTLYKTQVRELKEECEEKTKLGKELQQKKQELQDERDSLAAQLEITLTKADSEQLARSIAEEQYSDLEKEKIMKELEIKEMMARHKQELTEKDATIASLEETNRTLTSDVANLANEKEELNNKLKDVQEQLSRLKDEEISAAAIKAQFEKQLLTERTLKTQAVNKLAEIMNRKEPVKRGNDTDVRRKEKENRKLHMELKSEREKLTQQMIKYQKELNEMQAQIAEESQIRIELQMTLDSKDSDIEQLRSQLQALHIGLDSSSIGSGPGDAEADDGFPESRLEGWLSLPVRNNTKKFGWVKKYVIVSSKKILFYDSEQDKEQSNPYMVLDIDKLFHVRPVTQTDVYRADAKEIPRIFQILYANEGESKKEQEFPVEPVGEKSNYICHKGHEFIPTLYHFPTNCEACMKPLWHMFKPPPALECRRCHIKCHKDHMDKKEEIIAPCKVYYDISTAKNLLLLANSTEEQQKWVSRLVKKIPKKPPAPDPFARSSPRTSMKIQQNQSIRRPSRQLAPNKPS
Rho-associated protein kinase 1 (Homo sapiens), sequence (Q13464 2-1354 limits assumed): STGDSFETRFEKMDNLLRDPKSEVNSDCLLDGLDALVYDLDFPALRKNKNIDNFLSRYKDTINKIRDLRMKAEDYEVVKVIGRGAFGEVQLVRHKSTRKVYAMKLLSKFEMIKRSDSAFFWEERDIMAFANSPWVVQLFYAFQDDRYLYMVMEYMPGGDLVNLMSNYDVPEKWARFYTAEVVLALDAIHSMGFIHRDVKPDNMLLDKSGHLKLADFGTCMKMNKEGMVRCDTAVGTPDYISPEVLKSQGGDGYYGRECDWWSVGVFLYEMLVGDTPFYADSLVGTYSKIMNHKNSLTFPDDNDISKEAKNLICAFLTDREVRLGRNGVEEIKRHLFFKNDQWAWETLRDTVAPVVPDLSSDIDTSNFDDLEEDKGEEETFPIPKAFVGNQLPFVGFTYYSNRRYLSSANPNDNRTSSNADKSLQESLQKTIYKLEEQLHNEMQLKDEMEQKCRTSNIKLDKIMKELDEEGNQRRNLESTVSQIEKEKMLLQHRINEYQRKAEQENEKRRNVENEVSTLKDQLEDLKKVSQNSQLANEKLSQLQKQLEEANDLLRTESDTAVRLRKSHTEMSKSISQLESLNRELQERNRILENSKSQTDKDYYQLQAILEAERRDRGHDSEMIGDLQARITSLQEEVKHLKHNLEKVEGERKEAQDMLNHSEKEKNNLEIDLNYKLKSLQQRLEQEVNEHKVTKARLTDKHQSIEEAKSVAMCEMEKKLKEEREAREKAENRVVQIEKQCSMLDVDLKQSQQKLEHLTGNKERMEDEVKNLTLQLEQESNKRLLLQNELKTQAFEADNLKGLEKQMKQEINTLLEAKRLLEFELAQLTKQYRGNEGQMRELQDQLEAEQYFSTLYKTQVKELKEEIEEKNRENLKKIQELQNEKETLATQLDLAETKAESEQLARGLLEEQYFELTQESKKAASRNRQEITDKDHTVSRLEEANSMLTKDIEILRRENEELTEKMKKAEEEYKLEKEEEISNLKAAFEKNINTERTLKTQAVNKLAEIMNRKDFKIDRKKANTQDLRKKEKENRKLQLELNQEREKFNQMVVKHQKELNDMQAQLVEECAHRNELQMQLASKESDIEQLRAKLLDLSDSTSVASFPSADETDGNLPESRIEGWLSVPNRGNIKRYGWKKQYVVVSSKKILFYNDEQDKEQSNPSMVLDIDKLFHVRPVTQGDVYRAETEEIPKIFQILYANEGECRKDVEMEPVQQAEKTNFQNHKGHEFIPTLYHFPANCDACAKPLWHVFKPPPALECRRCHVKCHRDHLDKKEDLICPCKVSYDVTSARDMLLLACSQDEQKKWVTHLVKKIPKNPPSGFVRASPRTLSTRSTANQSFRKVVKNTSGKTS

COc1cc(Nc2ncc3c(C)nc(-c4cccc(Oc5ccccc5)c4)n3n2)cc(OC)c1OC
inhibition [1]: 3%
inhibition [2]: 1.74%
inhibition [3]: 3.77%
inhibition [4]: 1.98%
inhibition [5]: 2.3%
inhibition [6]: 1.18%
inhibition [7]: 2.71%
inhibition [8]: 1.26%
inhibition [9]: -0.03%
inhibition [10]: 1.05%
inhibition [11]: 1.17%
inhibition [12]: 0.99%
inhibition [13]: -0.91%
inhibition [14]: 1.56%
inhibition [15]: 7.14%
inhibition [16]: 0.9%
inhibition [17]: 8.61%
inhibition [18]: 2.77%
inhibition [19]: 14.4%
inhibition [20]: 2.59%

Fc1ccc(-c2ncn(CCCN3CCOCC3)c2-c2ccncc2)cc1
inhibition [1]: 3.09%
inhibition [2]: 1.63%
inhibition [3]: 2.8%
inhibition [4]: 0.4%
inhibition [5]: 0.29%
inhibition [6]: 0.94%
inhibition [7]: 0.26%
inhibition [8]: -0.21%
inhibition [9]: -1.38%
inhibition [10]: 1.06%
inhibition [11]: -0.82%
inhibition [12]: 0.06%
inhibition [13]: -4.4%
inhibition [14]: -1.49%
inhibition [15]: -3.25%
inhibition [16]: 0.33%
inhibition [17]: -0.73%
inhibition [18]: 0.61%
inhibition [19]: -0.22%
inhibition [20]: 0.43%

COc1ccc2ncn(-c3cc(O[C@H](C)c4ccccc4Cl)c(C(N)=O)s3)c2c1
inhibition [1]: -2.98%
inhibition [2]: 0.19%
inhibition [3]: -0.76%
inhibition [4]: 3.47%
inhibition [5]: 3.01%
inhibition [6]: 3.48%
inhibition [7]: 4.43%
inhibition [8]: 4.11%
inhibition [9]: 1.58%
inhibition [10]: 1.76%
inhibition [11]: 2.68%
inhibition [12]: 1.42%
inhibition [13]: 2.59%
inhibition [14]: -0.02%
inhibition [15]: 0.44%
inhibition [16]: -1.13%
inhibition [17]: -0.23%
inhibition [18]: 1.47%
inhibition [19]: 1.88%
inhibition [20]: 0.03%

CN(C)c1ccc2c(c1)/C(=C/Nc1ccc(S(N)(=O)=O)cc1)C(=O)N2
inhibition [1]: 5.28%
inhibition [2]: 3.16%
inhibition [3]: 4.44%
inhibition [4]: 2.39%
inhibition [5]: 1.76%
inhibition [6]: 1.53%
inhibition [7]: 8.65%
inhibition [8]: 0.94%
inhibition [9]: 2.58%
inhibition [10]: 0.76%
inhibition [11]: 5.77%
inhibition [12]: 5.46%
inhibition [13]: 13.3%
inhibition [14]: 1.57%
inhibition [15]: 11.6%
inhibition [16]: 2.82%
inhibition [17]: 14.7%
inhibition [18]: 5.18%
inhibition [19]: 25.9%
inhibition [20]: 4.28%
